Screens: PubChem, National Center for Advancing Translational Sciences (NCATS)
An excerpt weighted towards active compounds, which were near 8% of everything screened.
LASV entry inh – Lassa virus entry inhibition. Lassa virus pseudotype entry inhibition, cell reporter. Potency, µM (doses to about 37.9 µM), without a hit: at the top dose activity change, negative = inhibition, usual class: inhibitors. 1.2% of 300,000 active; calls by dose curve; tested in HEK293 cells; note: potency is the fitted concentration of half-maximal effect; % is set by controls: 0 for no effect and ±100 for the full control effect; nearly all actives have a fitted effect of over 50% in size
SARS PLP yeast – inhibitors of SARS-CoV papain-like protease in yeast; S. cerevisiae expressing SARS-CoV PLpro, growth rescue; 0.19% of 330,000 active; Potency, µM (doses to about 32.9 µM), without a hit: at the top dose activity, positive = growth rescue, hits mostly activators; calls by dose curve; note: potency is the fitted concentration of half-maximal effect; 0% is about no effect; nearly all actives have a fitted effect of over 55% in size
HCV inhibitor – blocks hepatitis C virus | Huh7.5.1 HCVcc-Cre infection, luciferase reporter, 44 h | Potency, µM (top dose mostly 41.8 µM), for the others: at the highest dose activity change, negative = inhibition, actives largely listed as inhibitors | 3.4% of 340,000 active | AID 651820; active = well fitted inhibition curve with a large enough effect; inconclusive = small, poorly fitted or top-dose-only effect, or another doubt; inactive = no such curve, though single readings can be large or run the other way; note: potency is the fitted concentration of half-maximal effect; % is set by controls: 0 for no effect and ±100 for the full control effect
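Seed cells (1,000/well) for 4 h; treat with compound and infect with HCVcc-Cre, moi about 0.5. Incubate 44 h, then detect luciferase activity.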
FMDV inh – blocks foot and mouth disease virus; FMDV antiviral cell-based qHTS; Potency, µM (highest dose often 57.9 µM), without a hit: top-dose activity change, negative = inhibition, hits mostly inhibitors; 1.2% of 410,000 active; AID 1159524; calls by dose curve; tested in HEK293T cells; note: read-out not given here; potency is the fitted concentration of half-maximal effect; % is set by controls: 0 for no effect and ±100 for the full control effect; nearly all actives have a fitted effect of over 45% in size
HCMV antiviral – human cytomegalovirus inhibition; HFF cells, HCMV-luciferase reporter, 72 h; hits give low values; activity change, negative = inhibition, % at 57.5 µM; 4.5% of 410,000 active; AID 1259415; in the data active = activity change below about -60%; inconclusive = no clear call, values can overlap the other calls; inactive = above about -39%; note: % is set by controls: 0 for no effect and ±100 for the full control effect
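Two compound doses tested in HFFs infected with HCMV-luciferase, MOI 1 PFU/cell, 72 h at 37C. Lysate luminescence read with OneGlo; data normalized against buffer-only and 10uM Salinomycin inhibitor controls.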
MARV entry inh – Marburg virus entry inhibition; Marburg virus pseudotyped entry inhibition, cell reporter; Potency, µM (series often up to 37.8 µM), without a hit: top-dose activity change, negative = inhibition, usual class: inhibitors; 1.8% of 300,000 active; AID 540276; calls by dose curve; tested in HEK293 cells; note: potency is the fitted concentration of half-maximal effect; % is set by controls: 0 for no effect and ±100 for the full control effect
The depositor's hits bear a star; ? = inconclusive; / = no result shown; + = active, no number; ! = repeats disagree; [ ] = another dose, or the depositor's remark.

SMILES	LASV entry inh	SARS PLP yeast	HCV inhibitor	FMDV inh	HCMV antiviral	MARV entry inh
COc1ccc(Nc2nc(-c3ccc4c(c3)NC(=O)CO4)cs2)cc1	?	-3.1%	-15.9%	?	?	-18.0%[46.1 µM]
CN(C)S(=O)(=O)Oc1cccc(C(=O)Nc2cccc(Cl)c2)c1	?	-4.3%	8.91µM*	-24.6%	-29.0	-24.3%
Cc1oc(-c2ccc(C(=O)NCc3ccccc3)cc2)nc1CN1CCc2ccccc21	1.5%[46.1 µM]	/	/	?	-7.0	/
O=C(CSc1nc2c([nH]c3ccccc32)c(=O)n1-c1ccccc1F)Nc1cccc(C(F)(F)F)c1	?	/	/	?	-62.4*	/
CCCNC(=S)Nc1ccc(Cl)cc1C	0.4%	?	-9.5%	-11.8%	1.6	0.7%
O=C(CCc1nnc(C2(c3ccc(Cl)cc3)CCC2)o1)N1CCCC1	/	-3.9%	13.1%	13.2%	0.0	/
CCCCCN(C(=O)CCC(=O)OCc1ccccc1Cl)c1c(N)n(CCCC)c(=O)[nH]c1=O	-20.0%	-0.4%	/	12.1%	-2.2	?
Cc1csc(NC(=O)C2CCN(S(=O)(=O)c3ccccc3F)CC2)n1	-25.2%	-0.1%	?	-29.2%	-60.3*	?
CNc1ccccc1C(C)(C)c1cc(C)[nH]n1	/	7.1%	1.0%	-26.6%	-65.0*	/
CC(C)(C)NC(=O)c1ccc2c(c1)N(CC(=O)N1CCCCC1)C(=O)C(C)(C)O2	4.5%	4.8%	16.5%	0.4%	-9.4	7.9%[46.1 µM]
CCn1cc(CCC(=O)NCc2ccccc2OC)c2ccccc21	2.2%[46.1 µM]	-1.5%	10µM*	6.9%	3.0	/
Cc1ccc(CNC(=O)c2cccc3c2C(=O)c2ccc(N4CCOCC4)cc2S3(=O)=O)cc1	/	5.6%	10.4%	0.2%	-13.7	4.9%
C=C[C@@H]1c2ccccc2N(S(=O)(=O)c2ccc(C)cc2)[C@H](c2ccc(OC(C)=O)cc2)C1(C#N)C#N	/	0.4%	?	-26.6%	?	/
Cc1ccccc1N1CCN(C2CCCN(C(=O)CCC3(C)CC3)C2)CC1 (stereo unspecified)	-3.2%	-2.0%	-8.4%	?	?	16.4%
Cc1oc(-c2cccc(Cl)c2)nc1CN1CCCC(C(=O)NC(C)c2ccc3c(c2)OCCO3)C1 (stereo unspecified)	/	0.8%	?	20µM*	-28.3	/
CC(C)(C)OC(=O)N1CCC(c2c(C(=O)NCc3ccco3)cnn2-c2ccccc2Cl)CC1	?	/	/	-20.2%	0.0	/
COc1ccc(S(=O)(=O)N2CCCC2CNC(=O)C(=O)NCc2ccco2)cc1 (stereo unspecified)	2.7%	4.1%	7.5%	7.6%	-9.1	-4.9%
CSc1cccc(NC(=O)C2CCN(c3nc4ccccc4[nH]3)CC2)c1	2.5%[46.1 µM]	/	/	-10.7%	0.0	/
O=C(Nc1ccc(S(=O)(=O)N2CCOCC2)cc1)c1ccc(CN2CCc3ccccc3C2)cc1	10µM*	0.0%	?	?	/	2.51µM*
NC(N)=NCc1cccc(I)c1	?	/	7.08µM*	?	-65.7*	?
Brc1ccccc1OCCCCn1cnc2ccccc21	?	-1.6%	10µM*	-25.1%	-60.2*	?
Cc1noc(C)c1C(=O)N1CCC[C@@]2(CCN(C(=O)Nc3cccc(C#N)c3)C2)C1	/	/	/	-4.3%	/	/
O=C(NCC1CCOCC1)c1ccc2nc(Cc3cccc(Cl)c3)oc2c1	?	-4.1%	-11.8%	22.0%	-15.3	?
COc1cc(CN2CCC3(CCC(CNC(=O)c4cc(C)nn4C)O3)CC2)ccc1F (stereo unspecified)	/	/	/	3.5%	/	/
O=S(=O)(Cc1ccc(Cl)cc1)Nc1ccc(Cl)cn1	10.4%	-2.6%	18.0%	2.9%	-100.5*	?
SMILES	LASV entry inh	SARS PLP yeast	HCV inhibitor	FMDV inh	HCMV antiviral	MARV entry inh
CCN(CC)CCN(C)C(=O)c1[nH]c(C(F)(F)F)nc1-c1ccccc1	/	/	/	-15.6%	-98.9*	/
O=C(NCc1ccccc1CN1CCCC1)C1CCN(S(=O)(=O)c2ccc(F)c(F)c2)CC1	19.9%	6.4%	-10.0%	-21.3%	-100.9*	?
O=C(O)C[C@H](C(=O)OCCOc1ccccc1)N1CCOCC1	/	/	/	/	/	0.1%
Cc1c(C(=O)c2cccc3ccccc23)c2cccc3c2n1[C@H](CN1CCOCC1)CO3	20.6µM*	/	?	-28.5%	-98.1*	8.91µM*
CC(C)Cn1c(O)c(/C=C2\C=NN=C2c2ccccc2)sc1=S	12.6µM*	-27.3%	?	0.0%	-33.2	?
Cc1cc(Cl)c(S(=O)(=O)NCC2CCCO2)cc1OCC(=O)NC1CCCCC1 (stereo unspecified)	0.2%	-2.2%	12.3%	2.9%	-93.2*	2.9%
CNC(=O)c1ccsc1NC(=O)c1ccc(S(=O)(=O)N2CCCc3ccccc32)cc1	16.4µM*	-29.4%	10µM*	?	-62.2*	?
Cc1nc(SCC(=O)Nc2ccc(S(=O)(=O)N3CCOCC3)cc2)c2c(C)c(C)sc2n1	1.12µM*	2.1%	7.08µM*	-20.9%	32.4	?
CC(=O)NCCOC(=O)Nc1sc(=S)n(C)c1C	16.8%	-18.1%	24.1%	13.1%	50.1	3.5%
C/C(=N\NC(=O)c1nnn(-c2nonc2N)c1-c1ccccc1)c1ccccc1O	?	-0.2%	6.31µM*	28.8%	-89.2*	?
CCOC(=O)C1CCCCN1C(=O)c1ccc(-n2cc(NC(=O)c3cccnc3)cn2)cc1 (stereo unspecified)	/	/	/	11.3%	/	/
O=C1C(Cl)=C(NCCN2CCCCC2)C(=O)c2ccccc21	/	29.6%	7.94µM*	39.8µM*	/	/
O=C(COC(=O)c1cccc(S(=O)(=O)N2CCc3ccccc32)c1)NCc1ccco1	0.9%	-1.3%	15.1%	1.5%	-96.0*	5.2%[46.1 µM]
CCOC(=O)N1CCC(NC(=O)C2CCCN(Cc3nc(-c4ccc(CC)cc4)oc3C)C2)CC1 (stereo unspecified)	?	5.0%	2.51µM*	?	-86.9*	?
COc1ccccc1NC(=O)CC1Nc2ccccc2NC1=O (stereo unspecified)	-1.2%	0.4%	10µM*	-6.3%	71.5	-8.3%
Cc1nn(-c2ccccc2)c(N2CCCC2)c1/C=N/NC(=O)c1cc(-c2cccnc2)nc2ccccc12	?	-4.5%	14.1µM*	-11.5%	37.6	?
CC(=O)Nc1ccccc1-c1nc(CNC(=O)c2ccc(-n3cccn3)cc2)c(C)o1	/	/	/	9.4%	/	/
O=C1CCC[C@@H]2C=C[C@H](c3ccc(Br)cc3)[C@H]3CCN1[C@@H]32	/	/	/	?	4.1	/
Cc1ccc(C(=O)c2c3ccc([N+](=O)[O-])cc3[n+]([O-])n2CCCC(N)=O)cc1	/	-4.2%	10µM*	15.8%	-18.5	/
COC(=O)C(O)(c1ccc(NC(=S)NC(=O)c2ccc(Cl)cc2Cl)c(C)c1)C(F)(F)F (stereo unspecified)	5.8µM*	-59.7%	?	?	40.6	?
CCOc1ccc(-c2ncnn2-c2sc3c(c2C#N)CCCCC3)cc1	11.6%[46.1 µM]	/	/	34.6%	-7.1	/
O=C(NC1CCCC1)c1cn(C2CCCN(Cc3ccc4c(c3)OCCO4)C2)nn1 (stereo unspecified)	/	/	/	7.5%	/	/
O=C(Cc1ccc(Cl)cc1)N/N=C/c1c(Cl)cccc1Cl	?	5.0%	4.9%	15.3%	-8.5	-1.0%
Cc1ccc(-c2noc(C3CCCN(C(=O)c4ccccc4Br)C3)n2)cc1 (stereo unspecified)	/	-7.2%	10µM*	5.2%	?	/
